Screens as filed in PubChem BioAssay.
TRb-SRC2 inh = qHTS for Inhibitors of the Interaction of Thyroid Hormone Receptor and Steroid Receptor Coregulator 2; Potency, µM (doses to about 106 µM), inactives show top-dose activity change, negative = inhibition, hits mostly inhibitors; TRbeta-SRC2 peptide binding, fluorescence polarization; receptor liganded with 1 µM T3; 0.065% of 280,000 active; Thyroid hormone receptor beta (Homo sapiens), P10828;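 also: plate controls were bound peptide for no effect and peptide without receptor for full effect; nearly all actives have a fitted effect of over 50% in size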
Target sequence (P10828 whole entry, looked up): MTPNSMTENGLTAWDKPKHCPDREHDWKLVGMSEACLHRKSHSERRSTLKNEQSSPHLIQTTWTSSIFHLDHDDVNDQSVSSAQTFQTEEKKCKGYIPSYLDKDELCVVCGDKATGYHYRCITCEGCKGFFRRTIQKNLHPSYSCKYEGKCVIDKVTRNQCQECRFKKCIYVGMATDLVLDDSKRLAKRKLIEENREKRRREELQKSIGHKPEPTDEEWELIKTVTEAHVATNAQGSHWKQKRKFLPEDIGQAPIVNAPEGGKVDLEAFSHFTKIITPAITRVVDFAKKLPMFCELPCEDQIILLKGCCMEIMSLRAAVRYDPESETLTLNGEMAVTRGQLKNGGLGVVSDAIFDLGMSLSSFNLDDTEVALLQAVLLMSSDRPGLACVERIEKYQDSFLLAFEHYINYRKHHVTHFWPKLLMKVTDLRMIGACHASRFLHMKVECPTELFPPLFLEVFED
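Decrease in fluorescence polarization of 20 nM Texas Red SRC2 coactivator peptide flagged inhibition of its binding to 0.6 uM TRb LBD; 1 uM T3 included, incubation 5 hr, ex 555/em 632 nm.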
Tau FP inhib = qHTS for Inhibitors of Tau Fibril Formation, Fluorescence Polarization; K18 P301L tau heparin fibrillization, Alexa594 FP, 6 h; 0.39% of 280,000 active; AID 1468, 2008; Potency, µM (top dose mostly 57.7 µM), inactives show at the highest dose activity, negative = inhibition, actives largely listed as inhibitors; Microtubule-associated protein tau (Homo sapiens), P10636; also: nearly all actives have a fitted effect of over 55% in size
Target sequence (P10636 561-689 P618L limits assumed): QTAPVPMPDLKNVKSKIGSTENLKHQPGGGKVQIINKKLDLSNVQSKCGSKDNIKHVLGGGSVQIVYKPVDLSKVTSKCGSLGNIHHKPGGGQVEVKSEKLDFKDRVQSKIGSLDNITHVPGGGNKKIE
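Quantitative HTS format: compounds meet 15 uM recombinant K18 P301L tau and Alexa 594-tau tracer in 100 mM sodium acetate pH 7; 20 uM heparin triggers fibrillization at 37 C over 6 hr; FP gives the signal.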
Tau ThT inhib = qHTS for Inhibitors of Tau Fibril Formation, Thioflavin T Binding. recombinant tau K18 P301L, heparin-induced fibrillization, ThT fluorescence. Potency, µM (top dose mostly 57.4 µM), inactives show at the highest dose activity, negative = inhibition, most hits filed as inhibitors. 2.1% of 270,000 active; also: nearly all actives have a fitted effect of over 55% in size
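Heparin-induced (20 uM) aggregation of recombinant human K18 P301L tau, 15 uM unlabeled with 0.24 uM labeled, pH 7 acetate buffer, 6 hr at 37 C with compound. Fibrils quantified by 30 uM ThT fluorescence after 1 hr ambient incubation.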
TexasRed fluor = Total Fluorescence Counterscreen for Inhibitors of the Interaction of Thyroid Hormone Receptor and Steroid Receptor Coregulator 2; TRb/SRC2 Texas Red total fluorescence interference; 0.29% of 280,000 active; Potency, µM (highest dose often 106 µM), for inactives: at the top dose fluorescence change, negative = quenching; active = well fitted curve in either direction with a large enough effect; inconclusive = small, poorly fitted or top-dose-only effect
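Flags fluorescent or light-absorbing compounds by total fluorescence, S + 2P, at 555 nm excitation and 632 nm emission. Mixture: 20 nM Texas Red SRC2 peptide, 0.6 uM human TRb LBD, 1 uM T3, 5% DMSO; compound exposure 5 h at ambient temperature.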
Tau fluor cs = Counterscreen qHTS for Inhibitors of Tau Fibril Formation, Fluorescence Polarization; tau K18 P301L Alexa594 fluorescence, heparin fibrillization; Potency, µM (top dose mostly 57.7 µM), without a hit: top-dose activity change, negative = decrease; 0.93% of 280,000 active; AID 1463, 2008; also: nearly all actives have a fitted effect of over 55% in size
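Human tau K18 P301L (15 uM unlabeled, 0.24 uM Alexa 594-labeled) in 100 mM sodium acetate pH 7 with 20 uM heparin, 6 hr at 37 C. ThT 30 uM added, 1 hr ambient; Alexa 594 FP and total fluorescence read at 555/632 nm.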
Active calls of the source: *; ? = inconclusive; · = no result given; ! = not active in a repeat; [ ] = remark or other dose. Hits are enriched below; roughly 3.1% of the tested compounds scored in any of these assays. Unless noted, calls follow the shape of the dose curve; as a rule, active = well fitted curve in the direction sought with a large enough effect; inconclusive = small, poorly fitted or top-dose-only effect, or another doubt; inactive = no such curve, though single readings can be large; an effect the other way counts as inactive or inconclusive. Unless noted, % is scaled to controls: 0 for no effect and ±100 for the full control effect; potency is read from the fitted curve at half-maximal effect.

SMILES	TRb-SRC2 inh	Tau FP inhib	Tau ThT inhib	TexasRed fluor	Tau fluor cs
COC(=O)CN(Cc1ccccc1)S(=O)(=O)c1ccc(OC)c(OC)c1	7%	?	16µM*	-1%	-23%
CC(=O)N1CCN(c2ccc([N+](=O)[O-])cc2)CC1	3%	-10%	1%	-1%	10%[2.34 µM]
CNNC(=S)Nc1cccc(C(F)(F)F)c1	6%	5%	-5%	0%	-17%
CN(C(=O)CSc1nc2c(c(=O)[nH]1)CCCC2)c1ccccc1	2%	-4%	2%	0%	-1%
Cc1cc(C(=O)COC(=O)c2ccc(N)c([N+](=O)[O-])c2)c(C)n1Cc1ccc2c(c1)OCO2	1%	?	?	-4%	4.5µM*[quencher]
CCC(=O)N/N=C/c1ccc(-c2ccc([N+](=O)[O-])cc2)o1	-3%	2%	7.9µM*	-9%	-28%
CC(C)(C)NC(=S)N/N=C\c1ccc(-c2ccc([N+](=O)[O-])cc2)o1	-2%	12%	7.1µM*	-3%	?
NNc1cc([N+](=O)[O-])cc2c1C(=O)N(Cc1ccccc1)S2=O (stereo unspecified)	-10%	?	25µM*	-4%	-26%
CCOc1ccc(-c2[nH]ncc2-c2csc(C)n2)c(O)c1	-10%	7%	-2%	1%	-16%
CCC(=O)OC1(C)C(=O)C2=COC(c3ccc(OC)cc3)=CC2=C(Br)C1=O (stereo unspecified)	3%	-7%	16µM*	-1%	-11%
O=C(Cc1ccc(Nc2nc3ccc(Br)cc3[nH]2)cc1)NCCc1cccs1	14%	?	?	0%	16µM*[quencher]
O=C(NCCc1nc2ccccc2[nH]1)c1cccc(Br)c1	4%	4%	-5%	-2%	-8%
O=C(O)c1cc(N=Nc2c(O)ccc3ccccc23)cc(C(=O)O)c1	12%	-4%	16µM*	?	-11%
COC(=O)CCC(=O)OC1(C)C(=O)C2=CN(CC(C)C)C(c3ccc(OC)cc3)=CC2=C(Br)C1=O (stereo unspecified)	0%[11.2 µM]	8.9µM*!	10µM*!	-2%[11.2 µM]	-7%[11.6 µM]
CC(C)c1ccc(C2Sc3ccccc3NC3=C2C(=O)c2ccccc23)cc1 (stereo unspecified)	12%	?	?	-5%	?
O=C(CCS(=O)(=O)c1ccc(Br)s1)Nc1cc(C(F)(F)F)cc(C(F)(F)F)c1	4%	20µM*	-11%	?	?
Cc1ccc2c(c1)C(=O)[C@@]1(O)CCN(c3ccccc3)C1=N2	3%	-5%	20µM*	-2%	-20%
N#Cc1c(NC(=O)c2ccccc2Cl)n(Cc2ccccc2)c2nc3ccccc3nc12	?	?	14µM*	-14%	-29%
COc1cccc(-c2nc(NCCc3c[nH]c4ccc(OC)cc34)c3ccccc3n2)c1	8%	?	?	-8%	14µM*[quencher]
CCN(CC)CCOc1ccc(-c2nc3cc(Cl)ccc3s2)cc1	-1%	·	·	0%	·
COc1ccc(-n2c(=O)c3sc4ccccc4c3n(CC(=O)NCc3ccccc3)c2=O)cc1	0%	?	14%	0%	5%
COc1ccc(O)cc1	2%	·	·	-3%	·
CCn1c(C)nc2cc(C(=O)N/N=C/c3ccc(O)c(O)c3O)ccc21	-6%	7.9µM*	3.2µM*	?	?
Cc1ccccc1-c1ccc(Nc2ccc(N3CCOCC3)cc2)nn1	-22%	8%	14µM*	-3%	?
COc1cc(NC(=O)c2cc(Cl)c(OC)c(Cl)c2)ccc1NC(=O)c1cc2ccccc2o1	-6%	-7%	-5%	-1%	-8%
SMILES	TRb-SRC2 inh	Tau FP inhib	Tau ThT inhib	TexasRed fluor	Tau fluor cs
O=C1OCC2OC(O)C(O)C(O)C2OC(=O)c2cc(O)c(O)c(O)c2-c2c(O)c(O)c3oc(=O)c4c(c(O)c(O)c5oc(=O)c2c3c54)-c2c1cc(O)c(O)c2O (stereo unspecified)	0%	?	7.9µM*	-9%	?
O=[N+]([O-])c1ccc(-c2cc(-c3ccc(Cl)cc3)n[nH]2)cc1	2%	6%	1.1µM*	1%	?
CNC(=O)COc1ccc(Nc2nnc(-c3ccc(C)c(S(=O)(=O)NC(C)(C)C)c3)c3ccccc23)cc1	-8%	9%	?	0.2µM*[quencher]	?
CC(=O)c1ccc(NC(=O)Nc2ccc3c(c2)N(C)C(=O)CS3)cc1	1%	-3%	?	0%	13µM*[quencher]
CN(C)c1ccc(NC(=O)c2sc(SCC(=O)Nc3nccs3)nc2N)cc1	3%	11%	4µM*	-6%	14µM*[quencher]
CNc1ccc(Br)cc(C(=O)/C=C/c2ccc(OC)cc2)c1=O	-5%	?	14µM*	-10%	?
O=C(Nc1cccc(S(=O)(=O)N2CCOCC2)c1)c1cn(-c2ccccc2)nc1-c1ccc(F)cc1	3%	?	-4%	2%	-30%
CCC1OC(=O)C[C@@H](O)[C@H](C)[C@@H](OC2OC(C)CC(N(C)C)C2O)[C@@H](CC=O)C[C@@H](C)C(=O)/C=C/[C@]2(C)OC2C1C (stereo partly specified)	8%	·	·	-3%	·
Cc1ccc(-n2ncc3c(NCCc4ccccc4)ncnc32)cc1	5%	?	8%	-1%	-30%
O=C(NC1CCCC1)c1ccc2nc(-c3ccco3)c(-c3ccco3)nc2c1	1%	2%	-2%	-6%	-2%
Cc1ccccc1OCC(=O)Nc1ccc(S(=O)(=O)Nc2ncccn2)cc1	-8%	-6%	-7%	10000µM*[quencher]	0%
COC(=O)c1ccccc1NC(=O)c1cc2ccccn2n1	6%	-15%	-9%	-1%	-18%
Cc1ccc(Cl)c2c1N[C@@H](c1ccc(C(=O)O)cc1)[C@H]1CC=C[C@@H]21	-1%	-7%	?	-9%	-15%
CSc1nncc(/C(C)=N\Nc2cccc(C)c2)n1	-23%	-8%	?	0%	-11%
N#CC1=C(N)C2=CCCC[C@H]2[C@H](c2ccc(Br)cc2)C1(C#N)C#N	-4%	?	14µM*	5%	?
COc1ccc(OC)c(NC(=O)CN2C(=O)c3ccccc3Sc3ccc(C(=O)N4CCCC4)cc32)c1	-20%	0%	-17%	794µM*[quencher]	-7%
Cc1c(Cc2ccccc2)sc(/N=C/c2c(O)ccc3ccccc23)c1C(N)=O	4%	?	28µM*	-1%	32µM*[quencher]
CCOc1ccc(C2C(C(N)=O)=C(C)Nc3nc(SCc4ccccc4)nn32)cc1 (stereo unspecified)	6%	?	12%	-1%	-7%
S=C(NCc1ccc(Cl)c(Cl)c1)Nc1ccc2c(c1)OCO2	-12%	?	?	-1%	16µM*[quencher]
Cc1c(C(=O)N(C)Cc2ccccc2)sc2nc(-c3ccc(F)cc3)cn12	3%	4%	-2%	0%	-9%
